DT40 TDP1 no CPT = qHTS for Inhibitors of human tyrosyl-DNA phosphodiesterase 1 (TDP1): qHTS in cells in absence of CPT. AID 686978, 2013. DT40 Tdp1-/- hTDP1 cells, no CPT, ATP luminescence, 48 h. Potency, µM (top dose mostly 46.2 µM), for the others: top-dose activity change, negative = growth inhibition, actives largely listed as inhibitors. 420,000 tested, 15% active; also: potency is read from the fitted curve at half-maximal effect; nearly all actives have a fitted effect of over 55% in size
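Cells were dispensed at 400 per well, compounds added by pin tool, plates incubated ≥48 hr at 37 °C, then CellTiter-Glo added for 30 min at room temperature before luminescence reading. Line: DT40 Tdp1-/- complemented with hTDP1; camptothecin omitted.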
LDHA inh = LDHA (human) enzyme inhibition. P00338. purified LDHA, NADH/diaphorase-resazurin fluorescence; hits give low values. activity change, % (values are at about 110 or 230 µM). 480,000 tested, 0.15% active. AID 1347041; in the data active = activity change below about -30%; inconclusive = mostly about -25% to -30%;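 also: plate controls were DMSO wells for no effect and wells without enzyme for full effect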
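Human LDH5 (2 nM) was incubated with 0.06 mM NADH and 0.2 mM pyruvate for 5 min at room temperature in Tris pH 7.4. Remaining NADH was coupled through diaphorase/resazurin, and resorufin fluorescence was read at 0 and 20 min.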
RORg inh = ROR gamma (mouse) transcription inhibition | 310,000 tested, 5.4% active | Drosophila S2 Gal4-RORgamma UAS-luciferase reporter, 20 h | Potency, µM (top dose mostly 53.6 µM), for inactives: at the top dose activity change, negative = inhibition, usual class: inhibitors | P51450; also: potency is read from the fitted curve at half-maximal effect; nearly all actives have a fitted effect of over 60% in size
Target sequence (P51450 whole entry, looked up, the tested form may be a part): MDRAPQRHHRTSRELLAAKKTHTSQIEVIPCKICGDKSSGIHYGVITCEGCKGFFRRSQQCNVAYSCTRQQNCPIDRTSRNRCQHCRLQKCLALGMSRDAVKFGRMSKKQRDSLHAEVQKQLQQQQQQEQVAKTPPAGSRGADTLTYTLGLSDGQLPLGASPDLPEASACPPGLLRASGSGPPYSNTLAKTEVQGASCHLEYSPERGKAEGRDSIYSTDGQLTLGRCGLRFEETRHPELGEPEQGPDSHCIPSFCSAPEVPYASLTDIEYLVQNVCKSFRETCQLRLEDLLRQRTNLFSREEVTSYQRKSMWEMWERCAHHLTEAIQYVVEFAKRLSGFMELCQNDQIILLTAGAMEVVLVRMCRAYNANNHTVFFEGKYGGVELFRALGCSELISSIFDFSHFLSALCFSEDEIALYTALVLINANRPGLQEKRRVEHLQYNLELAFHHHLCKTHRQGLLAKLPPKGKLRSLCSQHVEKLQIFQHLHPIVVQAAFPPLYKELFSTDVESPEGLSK
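ROR gamma transcriptional activity was tracked as Gal4-UAS luciferase output in stably transfected Drosophila Schneider cells, with compound added 1 hr before 700 uM copper sulfate induction and a 20 hr ambient-temperature incubation.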
DT40 TDP1 CPT = DT40-hTDP1 cell growth loss with CPT | 420,000 tested, 12% active | chicken DT40 Tdp1-/-;hTDP1 cells + 20 nM CPT, ATP luminescence, 48 h | Potency, µM (highest dose often 46.2 µM), without a hit: at the highest dose activity change, negative = growth inhibition, most hits filed as inhibitors; also: potency is read from the fitted curve at half-maximal effect; nearly all actives have a fitted effect of over 55% in size
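Cell growth measured by CellTiter-Glo luminescence after a minimum 48 h, 37 C compound exposure with 20 nM CPT in Tdp1-knockout DT40 cells stably expressing hTDP1, seeded 400/well; qHTS titration format.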
VP16 counter = Gal4-VP16 reporter inhibition counter-screen | 310,000 tested, 3.5% active | Drosophila S2 Gal4-VP16 UAS-luciferase, luminescence, 20 h | AID 2546 | Potency, µM (doses to about 53.6 µM), without a hit: at the top dose activity, negative = inhibition, actives largely listed as inhibitors;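 also: Gal4-VP16 expression switched on by copper sulfate through the metallothionein promoter; potency is read from the fitted curve at half-maximal effect; nearly all actives have a fitted effect of over 50% in size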
IL1B secr inh = blocks inflammasome-driven IL-1 beta release | THP-1 LPS/ATP IL-1B secretion, AlphaLISA, 16 h; hits give low values | activity change, % at 57.5 µM | 360,000 tested, 4.7% active; in the data active = activity change below about -50%; inconclusive = mostly about -30% to -49%
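THP-1 cells pretreated 1 hr with compounds (up to 57.5 uM final), then stimulated with LPS (250 ng/mL final) plus ATP (1.25 mM final); secreted IL-1B measured by AlphaLISA after 16 hr, decreased signal indicating inhibition.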
An asterisk follows results filed as active; i = inactive; ? = inconclusive; · = not tested or not shown. Rows were chosen to be rich in hits. Some 18% of all compounds tested hit in one or more screens of this group. Unless noted, calls follow the shape of the dose curve; as a rule, active = well fitted curve in the direction sought with a large enough effect; inconclusive = small, poorly fitted or top-dose-only effect, or another doubt; inactive = no such curve, though single readings can be large; an effect the other way counts as inactive or inconclusive. Unless noted, % is scaled to controls: 0 for no effect and ±100 for the full control effect.

SMILES	DT40 TDP1 no CPT	LDHA inh	RORg inh	DT40 TDP1 CPT	VP16 counter	IL1B secr inh
CCC(CC)C(=O)Nc1cccc(C(=O)Nc2nccs2)c1	23µM*	0	-37%	?	0%	20
Cc1ccc(NC(=O)Cn2c(O)c(N=NC(N)=O)c3ccccc32)cc1	?	-7	-7%	?	2%	-2
CC(C)NC(=O)c1cc2cc(Br)ccc2oc1=O	23µM*	4	17%	?	-13%	0
O=C(Cn1ccc(=O)[nH]c1=O)NC(c1ccccc1)c1cccs1 (stereo not drawn)	·	4	·	·	·	·
CS(=O)(=O)c1nc(S(=O)(=O)c2ccc(Cl)cc2)c(NCc2ccccc2)s1	·	-2	·	·	·	·
CC(N)c1csc(NC(=O)c2cc(C(C)(C)C)nn2Cc2ccccc2)n1 (stereo not drawn)	21µM*	0	·	18µM*	·	-55*
CC1CCC(C(C)C)/C(=N/NC(N)=O)C1 (stereo not drawn)	·	-3	·	·	·	·
COc1ccc(/[N+]([O-])=C/c2ccco2)cc1	16µM*	13	·	15µM*	·	-3
CC1(C)CC(=O)C(C=Nc2ccc3c(c2)OCO3)=C(O)C1	-10%	9	18%	-26%	-4%	1
CC1CCN(S(=O)(=O)c2cccc(-c3cn4cc(Cl)ccc4n3)c2)CC1	23µM*	-2	43%	?	2%	4
[O-]/[N+](=C\c1ccccc1)c1ccc(Br)cc1	16µM*	-4	·	?	·	1
Cc1ccc(NC(=O)c2c(C(F)(F)F)nn(C)c2Cl)cc1C	-7%	2	19%	8%	-1%	4
Cc1ccc2c(c1)Oc1ccc(S(=O)(=O)N(C)c3ccc(C)c(C)c3)cc1C(=O)N2	·	3	·	·	·	·
CC(=O)c1ccc(S(=O)(=O)N2CCn3cccc3C2c2ccc(F)c(F)c2)cc1 (stereo not drawn)	21µM*	1	·	?	·	·
S=C(NCCCN1CCOCC1)N1CCN(c2ccccc2)CC1	-5%	-7	11%	2%	-16%	3
Cc1ccc(C2CC(=O)Nc3cc4c(cc32)OCCO4)cc1 (stereo not drawn)	-15%	-11	·	-29%	·	·
CN(C(=O)CCc1nc2ccccc2c(=O)[nH]1)C1CCCC1	·	4	·	·	·	·
COc1ccc(Cl)cc1C(=O)N1CC(C)CC(C)C1 (stereo not drawn)	·	8	·	·	·	·
CN(Cc1ccno1)Cc1cn(C)nc1-c1ccc(Oc2ccccc2)cc1	?	-3	5%	?	3%	26
COc1ccc(Cl)cc1-c1cc(C(=O)NCc2ccccc2)[nH]n1	21µM*	-3	·	16µM*	·	-11
O=C(Nc1cccc(Cl)c1)c1ccc2c(=O)n3c(nc2c1)CCCCC3	?	-11	26%	23µM*	0%	-74*
O=C(Nc1ccc(F)cc1F)Nc1cc(C(=O)NCc2cccc(F)c2)ccc1N1CCOCC1	·	-3	·	·	·	·
COc1ccc(NC(=O)COc2cc(O)c3c(c2)OC(C)(C)CC3=O)cc1	?	0	18%	?	-8%	-19
CCN(CC)S(=O)(=O)c1ccc(N2CCOCC2)c(NC(=O)c2c3c(nc4ccccc24)CCC3)c1	15µM*	-5	-5%	15µM*	-4%	6
COc1ccc(N(Cc2nc3nc(C)cc(=O)n3[nH]2)C(=O)c2ccccc2F)cc1	·	-4	·	·	·	·
SMILES	DT40 TDP1 no CPT	LDHA inh	RORg inh	DT40 TDP1 CPT	VP16 counter	IL1B secr inh
CCOC(=O)c1ccc(N2C(=O)c3n[nH]c(C)c3C2c2ccccc2OC)cc1 (stereo not drawn)	18µM*	-1	·	16µM*	·	·
Cc1cccc(-c2nnc(SCC(=O)N3CCCC3)o2)c1	-24%	-10	-29%	-4%	-4%	-11
O=C(c1ccco1)N(Cc1cccnc1)Cc1cc2ccccc2[nH]c1=O	·	-7	·	·	·	·
Cc1cc(-c2n[nH]c(=S)n2/N=C/c2ccc(C)o2)n[nH]1	-28%	-9	-8%	-7%	-1%	-3
CC(NC(=O)CSc1ncccn1)c1ccc(Cl)cc1Cl (stereo not drawn)	?	0	14%	-5%	-2%	22
CCOc1ccc(CCN2C(=O)C(=O)N([C@@H](CC(C)C)CN3CCC[C@H]3CN3C(=O)C(=O)NC[C@@H]3CC(C)C)C[C@@H]2Cc2ccccc2)cc1	?	2	·	?	·	-92*
Cc1ccc(/C=N/NC(=O)C(O)(c2ccccc2)c2ccccc2)s1	·	12	·	·	·	·
O=C(NCCCN1CCOCC1)c1cc(-c2cccc(Br)c2)nc2ccccc12	?	-8	-42%	?	-18%	-64*
COc1ccc(CCN=C(NS(=O)(=O)c2ccc(Cl)cc2)c2ccccc2)cc1	?	-2	5%	?	3%	-66*
CCCCc1ccc(NC(=O)CSC2=C(C#N)C(c3ccco3)C3=C(CCCC3=O)N2)cc1 (stereo not drawn)	?	0	-3%	?	-8%	-86*
COc1cc(F)ccc1-c1csc(C(C)(O)c2ccc(F)c(F)c2)n1 (stereo not drawn)	18µM*	-4	·	?	·	17
Cc1cccc(NC(=O)C(C)Sc2ncnc3sccc23)c1 (stereo not drawn)	15µM*	0	·	18µM*	·	-2
Cc1cc(NS(=O)(=O)c2ccc(NC(=O)c3ccc([N+](=O)[O-])s3)cc2)nc(C)n1	1%	-6	·	-27%	·	-53*
COc1ccc(N2CC(C(=O)NCCNC(=O)c3c[nH]c4ccccc34)CC2=O)cc1 (stereo not drawn)	·	0	·	·	·	·
COC(=O)c1ccc(Sc2nnnn2-c2ccccc2)c([N+](=O)[O-])c1	23µM*	-4	13µM*	16µM*	?	-10
O=C1OC(c2cccs2)=N/C1=C\c1ccc(-c2cccc(Cl)c2)o1	?	-11	?	21µM*	-21%	26
CCCCCn1c(NCCCOC)nc2c1c(=O)[nH]c(=O)n2C	·	-22	·	·	·	·
Clc1cccc(Cc2c(-c3ccco3)nc3ccc(Br)cn23)c1	23µM*	-4	·	?	·	-14
CC(C)c1ccc2c(c1)CCCN2C(=O)c1cnc2c(cnn2C(C)C)c1	·	-3	·	·	·	·
O=S(=O)(NCc1ccc2c(c1)OCCO2)c1ccccc1Cl	·	7	·	·	·	·
Cc1[nH]n(-c2ccccc2)c(=O)c1C(=O)Nc1ccccc1	16µM*	-7	8%	8.2µM*	-11%	14
COc1cc(C2CC(=O)Nc3cc(C)c(C)cc32)cc(OC)c1OC (stereo not drawn)	12µM*	-9	10%	16µM*	-12%	3
Cc1cccc(/C=C2\Sc3ccc(C(=O)NCC4CCCO4)cc3N(C)C2=O)c1 (stereo not drawn)	?	-2	11%	13%	5%	-9

Screens (PubChem BioAssay)
